Assay results reported in the supplement of paper PMC11219838.
A number with no mark means an inactive call.

What was measured:
Settings in all cases: 60 µM; 5 days; temperature: 20 °C
[1] = tested on: Meloidogyne hapla J2; assay: proportion of mobile M. hapla J2 relative to DMSO control (fraction of DMSO control); higher = more viable, less nematicidal, active = 0.7 or less
In short: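 Sealed 96-well plates, each well holding around 25 M. hapla J2 in distilled water with compound pinned to 60 µM final (0.6% v/v DMSO), were shaken at 200 rpm for 5 days at 20 °C. Then 2 µL of 1 M NaOH was added to each well. Microscope-scored mobility was normalised to the mean of DMSO-only wells from the same plate. Eight such wells were on each plate, and the two biological replicates were averaged.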

[2] = tested on: Caenorhabditis elegans dauer (daf-2(e1370)); assay: proportion of mobile C. elegans dauer larvae relative to DMSO control (fraction of DMSO control); higher = more viable, less nematicidal, active = 0.63 or less; extreme values may be limits of the assay
In short: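 Synchronized C. elegans daf-2(e1370) larvae were held at 25 °C for 48 h on MYOB plates with E. coli OP50 to form dauers, and about 20 dauers were added per 96-well well in liquid NGM. Compound was pinned to 60 µM final (0.6% v/v DMSO), and sealed plates were shaken at 200 rpm for 5 days at 20 °C. The proportion of mobile worms was scored under a dissection microscope relative to DMSO controls and averaged over two biological replicates.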

[3] = tested on: Ditylenchus dipsaci; assay: proportion of mobile D. dipsaci (mixed stage) relative to DMSO control (fraction of DMSO control); higher = more viable, less nematicidal, active = 0.86 or less; extreme values may be limits of the assay
In short: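 Mobility, expressed relative to DMSO controls, is the mean of two biological replicates. The test organisms were D. dipsaci grown on pea plants in Gamborg B-5 agar and extracted into water by filter funnel, with about 20 added per well of a 96-well plate in distilled water. Compound was pinned to 60 µM final (0.6% v/v DMSO), plates were sealed and shaken at 200 rpm for 5 days at 20 °C, and mobile worms were scored under a microscope once 2 µL 1 M NaOH had been added.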

Cc1ccc(OCc2nc(-c3ccc4c(c3)OCO4)no2)cc1C
proportion of mobile M. hapla J2 [1]: 1.04
proportion of mobile C. elegans dauer larvae [2]: 1
proportion of mobile D. dipsaci [3]: 1

CCCSc1nnc(-c2ccc(Cl)cc2Cl)o1
proportion of mobile M. hapla J2 [1]: 0.991
proportion of mobile C. elegans dauer larvae [2]: 0.143 (active)
proportion of mobile D. dipsaci [3]: 1

O=C(Nc1cccc(-c2noc(-c3cccnc3)n2)c1)c1cccs1
proportion of mobile M. hapla J2 [1]: 0.999
proportion of mobile C. elegans dauer larvae [2]: 1
proportion of mobile D. dipsaci [3]: 1

Cc1cc(OCc2nc(-c3ccccc3)no2)cc(C)c1Cl
proportion of mobile M. hapla J2 [1]: 1.05
proportion of mobile C. elegans dauer larvae [2]: 1
proportion of mobile D. dipsaci [3]: 1

Fc1ccc(-c2noc(-c3ccc(F)cc3)n2)cc1
proportion of mobile M. hapla J2 [1]: 1.01
proportion of mobile C. elegans dauer larvae [2]: 1
proportion of mobile D. dipsaci [3]: 1

Brc1ccc(-c2noc(-c3cccs3)n2)cc1
proportion of mobile M. hapla J2 [1]: 0.884
proportion of mobile C. elegans dauer larvae [2]: 0.383 (active)
proportion of mobile D. dipsaci [3]: 1

Brc1ccc(-c2noc(-c3ccc(Br)o3)n2)o1
proportion of mobile M. hapla J2 [1]: 0.949
proportion of mobile C. elegans dauer larvae [2]: 1
proportion of mobile D. dipsaci [3]: 1

Brc1ccccc1-c1nc(-c2ccccc2)no1
proportion of mobile M. hapla J2 [1]: 1.04
proportion of mobile C. elegans dauer larvae [2]: 0.676
proportion of mobile D. dipsaci [3]: 1

O=C(Nc1cccnc1)c1ccccc1-c1nc(-c2ccc(Cl)cc2)no1
proportion of mobile M. hapla J2 [1]: 0.934
proportion of mobile C. elegans dauer larvae [2]: 1
proportion of mobile D. dipsaci [3]: 1

COc1ccc(-c2noc(-c3ccccc3C(=O)Nc3ccc(NC(C)=O)cc3)n2)cc1
proportion of mobile M. hapla J2 [1]: 0.923
proportion of mobile C. elegans dauer larvae [2]: 1
proportion of mobile D. dipsaci [3]: 1

COc1ccc(Cl)cc1-c1nc(-c2ccc3c(c2)OCO3)no1
proportion of mobile M. hapla J2 [1]: 0.957
proportion of mobile C. elegans dauer larvae [2]: 1
proportion of mobile D. dipsaci [3]: 1

Clc1ccc(-c2nc(-c3ccncc3)no2)c(Cl)c1
proportion of mobile M. hapla J2 [1]: 0.942
proportion of mobile C. elegans dauer larvae [2]: 1
proportion of mobile D. dipsaci [3]: 1

Cc1cc(OCc2nc(-c3cccnc3)no2)c(C)c(C)c1Br
proportion of mobile M. hapla J2 [1]: 0.934
proportion of mobile C. elegans dauer larvae [2]: 1
proportion of mobile D. dipsaci [3]: 1

Clc1ccc(-c2nc(-c3ccccc3Br)no2)cc1
proportion of mobile M. hapla J2 [1]: 0.984
proportion of mobile C. elegans dauer larvae [2]: 1
proportion of mobile D. dipsaci [3]: 1

Nc1nc(CSc2nnc(-c3ccccc3)o2)cs1
proportion of mobile M. hapla J2 [1]: 0.752
proportion of mobile C. elegans dauer larvae [2]: 1
proportion of mobile D. dipsaci [3]: 1

COc1ccc(Cl)cc1NC(=O)CSc1nnc(-c2ccncc2)o1
proportion of mobile M. hapla J2 [1]: 0.98
proportion of mobile C. elegans dauer larvae [2]: 1
proportion of mobile D. dipsaci [3]: 1

C=CCOc1cccc(-c2nc(-c3cccnc3)no2)c1
proportion of mobile M. hapla J2 [1]: 1.03
proportion of mobile C. elegans dauer larvae [2]: 1
proportion of mobile D. dipsaci [3]: 1

Cc1cccc(-c2noc(COc3ccc(Br)cc3)n2)c1
proportion of mobile M. hapla J2 [1]: 0.882
proportion of mobile C. elegans dauer larvae [2]: 1
proportion of mobile D. dipsaci [3]: 1

COc1cccc(-c2noc(COc3ccc(C)cc3C)n2)c1
proportion of mobile M. hapla J2 [1]: 0.941
proportion of mobile C. elegans dauer larvae [2]: 1
proportion of mobile D. dipsaci [3]: 1

O=C(CSc1nnc(-c2ccc(Br)cc2)o1)N1CCCCCC1
proportion of mobile M. hapla J2 [1]: 0.844
proportion of mobile C. elegans dauer larvae [2]: 1
proportion of mobile D. dipsaci [3]: 1

N#Cc1ccc(CSc2nnc(-c3ccccc3)o2)cc1
proportion of mobile M. hapla J2 [1]: 0.798
proportion of mobile C. elegans dauer larvae [2]: 1
proportion of mobile D. dipsaci [3]: 1

O=C(CSc1nnc(-c2ccccc2Cl)o1)Nc1ccccn1
proportion of mobile M. hapla J2 [1]: 0.946
proportion of mobile C. elegans dauer larvae [2]: 1
proportion of mobile D. dipsaci [3]: 1

Cn1c(SCc2cccc(F)c2)nnc1-c1ccco1
proportion of mobile M. hapla J2 [1]: 0.929
proportion of mobile C. elegans dauer larvae [2]: 1
proportion of mobile D. dipsaci [3]: 1

Cc1c(C(=O)CSc2nnc(-c3ccccc3)o2)c2ccccc2n1C
proportion of mobile M. hapla J2 [1]: 0.957
proportion of mobile C. elegans dauer larvae [2]: 1
proportion of mobile D. dipsaci [3]: 1

COc1nc(C)ccc1-c1noc(-c2ccccc2Cl)n1
proportion of mobile M. hapla J2 [1]: 1.02
proportion of mobile C. elegans dauer larvae [2]: 1
proportion of mobile D. dipsaci [3]: 1

O=C(CSc1nnc(-c2ccco2)o1)c1ccc(Br)cc1
proportion of mobile M. hapla J2 [1]: 0.997
proportion of mobile C. elegans dauer larvae [2]: 1
proportion of mobile D. dipsaci [3]: 1

O=C(CSc1nnc(-c2ccncc2)o1)Nc1ccc(Cl)cc1Cl
proportion of mobile M. hapla J2 [1]: 0.57 (active)
proportion of mobile C. elegans dauer larvae [2]: 1
proportion of mobile D. dipsaci [3]: 1

Clc1ccc(-c2nc(-c3ccc4c(c3)OCO4)no2)cc1
proportion of mobile M. hapla J2 [1]: 1.03
proportion of mobile C. elegans dauer larvae [2]: 1
proportion of mobile D. dipsaci [3]: 1

Cc1ccc(OCc2nc(-c3cccnc3)no2)c(Br)c1
proportion of mobile M. hapla J2 [1]: 0.992
proportion of mobile C. elegans dauer larvae [2]: 1
proportion of mobile D. dipsaci [3]: 1

O=C(Nc1ccc(-c2noc(-c3ccc(Cl)cc3)n2)cc1)c1ccco1
proportion of mobile M. hapla J2 [1]: 1.04
proportion of mobile C. elegans dauer larvae [2]: 1
proportion of mobile D. dipsaci [3]: 1

Cc1ccc(NC(=O)CSc2nnc(-c3ccccc3)o2)c(C)c1
proportion of mobile M. hapla J2 [1]: 0.951
proportion of mobile C. elegans dauer larvae [2]: 1
proportion of mobile D. dipsaci [3]: 1

COc1ccccc1-c1nnc(SCc2ccc(F)cc2)o1
proportion of mobile M. hapla J2 [1]: 0.329 (active)
proportion of mobile C. elegans dauer larvae [2]: 1
proportion of mobile D. dipsaci [3]: 1

Cc1ccc(OC(C)c2nc(-c3cccnc3)no2)cc1 (stereo not given)
proportion of mobile M. hapla J2 [1]: 1.03
proportion of mobile C. elegans dauer larvae [2]: 1
proportion of mobile D. dipsaci [3]: 1

CC(C)Oc1ccc(-c2nc(-c3ccncc3)no2)cc1
proportion of mobile M. hapla J2 [1]: 1
proportion of mobile C. elegans dauer larvae [2]: 0 (active)
proportion of mobile D. dipsaci [3]: 0.941

COc1ccc(-c2nnc(SCC(=O)Nc3ccc(Br)cc3C(C)C)o2)cc1
proportion of mobile M. hapla J2 [1]: 1
proportion of mobile C. elegans dauer larvae [2]: 1
proportion of mobile D. dipsaci [3]: 1
